Test results reported in PubChem BioAssay (NCATS).
Several values for one entry are separate records, joined by “and”; a condition that tells them apart may be missing. Identical values can stand only once. Results filed as inconclusive are left out. A call without a number means that no potency is given here. Some compounds were tested as several samples or in several runs, with calls that do not always agree. Activity calls are given as the source filed them. Calls come from the whole dose curve; as a rule, active = well fitted curve in either direction with a large enough effect; inconclusive = small, poorly fitted or top-dose-only effect; inactive = flat fitted curve, though single readings scatter.

What follows are compounds tested against Lysosomal alpha-glucosidase (Homo sapiens) (UniProt P10253) (assay: Confirmation of Inhibitors and Activators of Purified Human alpha-Glucosidase (AID 2115)). Settings: purified human GAA enzyme activity; series mostly up to 76.2 µM.
Text: NIH Chemical Genomics Center [NCGC]
NIH Molecular Libraries Probe Production centers Network [MLPCN]
Assay Submitter (PI): Wei Zheng
Alpha-glucosidase is responsible for hydrolysis of terminal, non-reducing 1,4-linked alpha-D-glucose residues with release of alpha-D-glucose. It is a lysosomal hydrolase that is required for the degradation of a small percentage (1-3%) of cellular glycogen in human. Deficiency of this enzyme results in glycogen-storage disease type II (GSDII), also referred to as Pompe disease, an autosomal recessive disorder. Structurally normal glycogen is accumulated in lysosomes and cytoplasm in affected patients, primarily in muscle tissues. Excessive glycogen storage within lysosomes may interrupt normal functioning of other organelles and leads to cellular injury. In turn, this leads to enlargement and dysfunction of the entire organ involved (eg, cardiomyopathy and muscle weakness).
It has reported that the improper folding and trafficking of alpha-glucosidase resulting from the genetic mutations may account for a significant number of Pompe patients. […] We optimized this alpha-glucosidase assay in 1536-well plate format for identifying the novel small molecule inhibitors with the structures other than the sugar analogs in order to develop the new pharmacological chaperones.
NCGC Assay Protocol Summary:
This is a fluorogenic enzyme assay with 4-methylumbelliferyl-alpha-D-[…] as the substrate and human […] as the enzyme preparation. Upon the hydrolysis of this fluorogenic substrate, the resulting product, 1. 4-methyllumbelliferone, can be excited at 365 nm and emits at 440 nm which can be detected by a standard fluorescence plate reader. Data were normalized to the controls for basal activity (without enzyme) and 100% activity (with enzyme). The AC50 values were determined from concentration-response data modeled with the standard Hill equation.
Assay buffer: 50 mM citric acid (titrated with potassium phosphate to pH 5.0), 0.005% Tween-20, pH 5.0. (pH 5.0 is an optimal condition for this enzyme assay)
1536-well assay protocol for the human alpha-glucosidase:
(1) Add 2 ul/well of enzyme (4 nM final)
(2) Add 23 nL compounds in DMSO solution. The final titration was 0.7 nM to 77 uM.
(3) Add 1 ul of substrate (400 uM final)
(4) Incubate at room temperature for 20 min.
(5) Add 2 ul stop solution (1M NaOH and 1M Glycine mixture, pH 10)
(6) Detect the assay plate in a ViewLux plate reader (PerkinElmer) with Ex=365 nm and Em=440nm.
Keywords: Alpha-glucosidase, Pompe Disease, pharmacological chaperone, chaperone therapy, high throughput screening, alpha-glucosidase inhibitor, MLSMR, MLSCN, NIH Roadmap, qHTS and NCGC
With `O=C1Cc2cc(S(=O)(=O)N3CCNCC3)ccc2N1` the Potency was “inactive”. In the case of `CC(=O)c1ccc(N2CCN(C(=O)c3ccc4c(c3)CC(=O)N4)CC2)cc1`, the Potency is reported as “inactive”. For `CC(=O)c1ccc(N2CCN(S(=O)(=O)c3cc4c(cc3Cl)NC(=O)C4)CC2)cc1`, the Potency was 1.63 µM (active) and 4.61 µM (active). For `CC(=O)c1ccc(N2CCN(C(=O)c3ccc4c(c3)CCC(=O)N4)CC2)cc1`, the Potency was “inactive”. For `CC(=O)c1ccc(N2CCN(S(=O)(=O)c3ccc4c(c3)OCC(=O)N4)CC2)cc1`, the Potency was “inactive”. `CC(=O)c1ccc(N2CCN(S(=O)(=O)c3ccc4c(c3)CCC(=O)N4)CC2)cc1` was tested, and the Potency was “inactive”. With `O=C1Cc2cc(S(=O)(=O)N3CCN(c4cccc(C(F)(F)F)c4)CC3)ccc2N1` the Potency was 14.9 µM (active). In the case of `CC(=O)c1ccc(N2CCN(S(=O)(=O)c3ccc(N4CCCC4=O)cc3)CC2)cc1`, the Potency is reported as “inactive”. In the case of `CC(=O)c1ccc(N2CCN(S(=O)(=O)c3ccc4[nH]c(=O)oc4c3)CC2)cc1`, the Potency is reported as “inactive”. In the case of `CC(=O)c1ccc(N2CCN(S(=O)(=O)c3ccc4c(c3)CC(C)N4C(C)=O)CC2)cc1` (configuration not stated), the Potency is reported as “inactive”. In the case of `CC(=O)Nc1ccc(S(=O)(=O)N2CCN(c3ccc(C(C)=O)cc3)CC2)cc1`, the Potency is reported as “inactive”. `CC(=O)c1ccc(N2CCN(S(=O)(=O)c3ccc4c(c3)CC(=O)N4)CC2)cc1` was tested, and the Potency was 730 nM (active) and 749 nM (active) and 819 nM (active). In the case of `N#Cc1ccc(N2CCN(S(=O)(=O)c3ccc4c(c3)CC(=O)N4)CC2)cc1`, the Potency is reported as 2.91 µM (active). For `CC(=O)c1ccc(N2CCN(S(=O)(=O)c3ccc4c(c3)CCCC(=O)N4)CC2)cc1`, the Potency was “inactive”. `O=C1Cc2cc(S(=O)(=O)N3CCN(c4ccc(O)cc4)CC3)ccc2N1` was tested, and the Potency was 1.88 µM (active). For `Cc1ccc(N2CCN(S(=O)(=O)c3ccc4c(c3)CC(=O)N4)CC2)cc1`, the Potency was “inactive”. In the case of `CC(=O)c1ccc(N2CCN(S(=O)(=O)c3ccc4c(c3)oc(=O)n4C)CC2)cc1`, the Potency is reported as “inactive”. `O=Cc1ccc(N2CCN(S(=O)(=O)c3ccc4c(c3)CC(=O)N4)CC2)cc1` was tested, and the Potency was 3.66 µM (active). With `CC(=O)c1ccc(N2CCN(S(=O)(=O)c3ccc4c(c3)C(Cl)(Cl)C(=O)N4)CC2)cc1` the Potency was 32.6 µM (active) and inactive. `COc1ccc(N2CCN(S(=O)(=O)c3ccc4c(c3)CC(=O)N4)CC2)cc1` was tested, and the Potency was 23.7 µM (active). `CC(=O)c1ccc(N2CCN(S(=O)(=O)c3ccc4c(c3)C(=O)OC4)CC2)cc1` was tested, and the Potency was “inactive”. With `CC(=O)c1ccc(N2CCN(S(=O)(=O)c3ccc4[nH]c(=O)[nH]c4c3)CC2)cc1` the Potency was “inactive”. With `CC(=O)N1CCN(S(=O)(=O)c2ccc3c(c2)CC(=O)N3)CC1` the Potency was 11.9 µM (active). For `O=C1Cc2cc(S(=O)(=O)N3CCN(c4ccc([N+](=O)[O-])cc4)CC3)ccc2N1`, the Potency was 3.66 µM (active). With `CC(=O)c1ccc(N2CCN(S(=O)(=O)c3ccc4c(c3)CCCN4C(C)=O)CC2)cc1` the Potency was “inactive”. In the case of `O=C1Cc2cc(S(=O)(=O)N3CCN(c4ccc(CO)cc4)CC3)ccc2N1`, the Potency is reported as 13 µM (active). With `CC(=O)c1ccc(N2CCN(S(=O)(=O)c3ccc4c(c3)n(C)c(=O)n4C)CC2)cc1` the Potency was “inactive”.
